Results: PubChem BioAssay AID1345085 (National Center for Advancing Translational Sciences (NCATS), 2018)
Records with an inconclusive call do not appear. Active and inactive are the calls of the source. The call rests on the fitted dose curve; in most records, active means well fitted cell-killing curve with a large enough effect; inconclusive means small, poorly fitted or top-dose-only effect, or effect the other way; inactive means no such curve, though single readings can be large or run the other way.

Each compound was assayed on Hek293T (assay: Confirmatory qHTS for gynecologic anti-cancer compounds from libraries of approved drugs and bioactive compounds). Conditions: gynecologic cancer cell panel viability, ATPlite luminescence, 48 h; series mostly up to 57.6 µM.
Summary of the method: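 ATP-based luminescent viability (ATPlite) after 48 h drug treatment at 37 °C, 5% CO2, across 57.5 uM–0.977 nM in 1:3 steps. Cells seeded at 1,000 per well 16 h beforehand; IC50 values computed, HEK 293T as selectivity control.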
Further: nearly all actives have a fitted effect of over 55% in size.
Potency means the concentration at half of the fitted maximal effect.

Structure (SMILES) | Potency
C=C(C)[C@H]1Cc2c(ccc3c2O[C@@H]2COc4cc(OC)c(OC)cc4[C@@H]2C3=O)O1 | 0.432 µM (active)
CCNC(=O)C[C@@H]1N=C(c2ccc(Cl)cc2)c2cc(OC)ccc2-n2c(C)nnc21 | inactive
C[C@H]1CCC/C=C/C2C[C@H](O)C[C@H]2[C@H](O)/C=C/C(=O)O1 (stereo partly drawn) | 1.09 µM (active)
